# From PubChem BioAssay
# Calls of active or inactive are those of the source.
# System: not listed separately
# Assay: splicing luciferase reporter signal modulators, primary screen, spliceosome inhibition project, cell-based, HEK293, splice +/- reporter (AID 1101);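 note: HEK293 cells carrying a splicing-competent luciferase reporter gene; test concentration not given here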
# Details: luminescence, 24 h, higher = more signal, called active from +8 up or from −8 down
row,SMILES,z-score
1,COC(=O)c1ccc(OC)c(/C=C\CC(CCc2ccccc2)OC(C)=O)c1 (stereo not given),-0.101 (inactive)
2,COCC1=C([C@H](O)CCc2ccccc2)[C@H](CO)[C@@H]2C(=O)N(C)C(=O)[C@@H]2C1,0.559 (inactive)
3,COc1cc(NN2C(C(O)c3ccc(I)cc3)C=CC3C(=O)N(C)C(=O)C32)cc(OC)c1OC (stereo not given),0.037 (inactive)
4,CC(C)N1C(=O)c2ccccc2[C@](C)(C(=O)O)[C@@H]1c1ccc(CO)cc1,0.591 (inactive)
5,NC(=O)NCC#Cc1ccc2c(c1)[C@]1(C(=O)N2)[C@H](c2ccc(O)cc2)N2[C@H](c3ccccc3)[C@H](c3ccccc3)OC(=O)[C@H]2[C@@H]1C(N)=O,-0.278 (inactive)
6,CCCCC(CC)C(O)C1C=CC2C(=O)NC(=O)C2N1Nc1ccccn1 (stereo not given),1.08 (inactive)
7,COC(=O)[C@@]1(Cc2ccccc2)[C@H]2c3cc(C(=O)N4CCCC4)n(Cc4ccc(OC(F)(F)F)cc4)c3C[C@H]2CN1C(=O)c1ccccc1,-0.286 (inactive)
8,C=C(COC)C(=O)CC[C@H](OC(=O)c1ccccc1-c1ccccc1C(=O)O)c1ccc(OCCO)cc1,0.287 (inactive)

# Biological target: Fibroblast growth factor 10 (Homo sapiens) (UniProt O15520)
# Assay: FGF10 binders on small-molecule microarrays, primary screen, biochemical, small-molecule microarray, 635 nm fluorescence (AID 1102)
# Details: FGF10 binding, fluorescence 635 nm, higher = more signal
# Fibroblast growth factor 10 (Homo sapiens), sequence (O15520 whole entry, looked up): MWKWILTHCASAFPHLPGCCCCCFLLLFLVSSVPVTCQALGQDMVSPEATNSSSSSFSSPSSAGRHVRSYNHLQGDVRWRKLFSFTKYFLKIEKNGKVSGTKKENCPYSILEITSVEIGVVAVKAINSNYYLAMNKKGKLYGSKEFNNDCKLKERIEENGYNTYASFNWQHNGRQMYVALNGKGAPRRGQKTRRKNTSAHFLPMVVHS
row,SMILES,composite z-score
1,C=C[C@@H](O)[C@H]1CC(c2ccccc2)=NO1,0.0244
2,COC(=O)[C@]1(Cc2ccccc2CN=[N+]=[N-])N=C(c2ccc(OCCCO)cc2)O[C@@H]1c1ccccc1CN=[N+]=[N-],0.468
3,O=C1C2C=CC(C(O)c3cccc4ccccc34)N(Nc3ccccc3)C2C(=O)N1c1ccccc1 (stereo not given),1.09
4,O=C(O)[C@@]1(Cc2ccccc2)COC(c2ccc(OCCCO)cc2)=N1,-0.38
5,O=C1c2ccccc2[C@](Cc2ccccc2I)(C(=O)NC2CC2)[C@H](c2ccc(CO)cc2)N1Cc1ccccc1Cl,0.652
6,O=C(NCc1ccccc1)[C@]1(Cc2ccccc2)N=C(c2ccc(OCCCO)cc2)O[C@@H]1c1ccccc1,0.154
7,COCCCNC(=O)[C@@H]1c2ccccc2C(=O)N(Cc2cc(F)cc(C(F)(F)F)c2)[C@H]1c1ccc(CO)cc1,-1.38
8,COC(=O)[C@@]1(Cc2ccc(OC)cc2)[C@H]2c3cc(C(=O)N4CCCC4)n(CCF)c3C[C@H]2CN1C(=O)c1ccccc1,1.35
9,Cc1ccc(C(C)CC(O)C2C=CC3C(=O)N(Cc4ccccc4)C(=O)C3N2n2cnnc2)o1 (stereo not given),0.841
10,CN1C(=O)C2C=CC(C(O)c3cccc4ccccc34)N(NC(=O)OC(C)(C)C)C2C1=O (stereo not given),0.373
11,O=C1N(Cc2ccccc2)c2ccccc2[C@H]2OC(c3ccc(OCCCO)cc3)=N[C@@]12CCS(=O)(=O)c1ccccc1,1.06
12,COC(=O)[C@@]1(Cc2ccccc2)[C@H]2c3cc(C(=O)N4CCCC4)n(Cc4ccccc4)c3C[C@H]2CN1C(=O)c1ccccc1,1.12
13,CCOC(=O)C[C@H]1[C@H](OC(=O)c2ccccc2-c2ccccc2)[C@@H](NC(=O)c2ccccc2)c2cc(OCCCO)ccc2N1C(=O)Cc1ccc(OC)cc1,0.0268
14,COc1ccccc1CN1C(=O)c2ccccc2[C@@H](C(=O)NCC(C)C)[C@@H]1c1ccc(CO)cc1,0.773
15,COC(=O)C(CC#Cc1ccc2c(c1)[C@]1(C(=O)N2)[C@H](c2ccc(O)cc2)N2[C@H](c3ccccc3)[C@H](c3ccccc3)OC(=O)[C@H]2[C@@H]1C(N)=O)C(=O)OC,-1.48
16,CCCC[C@@H](O)C1=C(COc2ccccc2)Cn2c(=O)n(-c3ccccc3)c(=O)n2[C@H]1CO,0.217
17,NC(=O)[C@H]1[C@@H]2C(=O)O[C@@H](c3ccccc3)[C@@H](c3ccccc3)N2[C@@H](c2ccc(O)cc2)[C@]12C(=O)Nc1ccc(C#CC3(O)CCCCCC3)cc12,1.36
18,CCCN1C(=O)[C@@]2(Cc3ccccc3)N=C(c3ccc(OCCCO)cc3)O[C@H]2c2ccccc21,0.926
19,COC(=O)[C@@]1(Cc2ccc(OC)cc2)[C@H]2c3cc(C(=O)N4CCCC4)n(CCc4ccc(O)c(OC)c4)c3C[C@H]2CN1C(=O)c1ccccc1,-0.317
20,COCCOC(=O)N1C(=O)[C@@]2(c3cc(C#Cc4ccc(OC)cc4)ccc31)[C@H](C(=O)N1CCc3cc(OC)c(OC)cc3C1)[C@H]1C(=O)O[C@H](c3ccccc3)[C@H](c3ccccc3)N1[C@@H]2c1ccc(OCCO)cc1,0.705
21,C[N+](C)(C)CCCCCCNC(=O)[C@@H]1C[C@@H]2C(=O)NCC(=O)N2[C@@H]1c1ccc(O)cc1,0.963
22,COCCCNC(=O)[C@]1(CCS(=O)(=O)c2ccccc2)N=C(c2ccc(OCCCO)cc2)O[C@@H]1c1ccccc1,1.01
